Results as given in PubChem BioAssay (EPA / NIEHS).
Records with an inconclusive call do not appear. Calls of active or inactive are those of the source. How the source made its calls, unless noted: active means hit-call score of the fitted dose curve at least 0.9, where 1 is the maximum; inactive means score below 0.9.

What was measured:
[1] = BSK_BT_PBMCCytotoxicity: PBMC Cytotoxicity Assessment in the BioMAP Diversity Plus: BT Assay (AID 2284225); settings: primary human B cells with PBMC;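 further: PBMC viability measured by Alamar Blue dye reduction fluorescence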
Outline: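 Primary human co-culture of B cells and PBMC, pre-dosed 1 h then activated with SEB and TSST-1. Cytotoxicity is taken from Alamar Blue dye reduction, added for 6 h at the end of a 90 h incubation.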

[2] = read-out: Secreted IgG (sIgG), gene 3500; experiment: BSK_BT_sIgG: BioMAP Diversity Plus: BT Assay for Secreted IgG (sIgG) Biomarker Activity (AID 2284226); settings: primary human B cells with PBMC
Outline: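 Human B cell/PBMC co-culture; compound exposure 24 h; sIgG by ELISA; gain-of-signal fit vs DMSO baseline.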

[3] = read-out: Interleukin 6 (IL6), IL6 (gene 3569); experiment: BSK_BT_xIL6: BioMAP Diversity Plus: BT Assay for Interleukin 6 (IL6) Biomarker Activity (AID 2284228); settings: primary human B cells with PBMC
Outline: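 Human B cell plus PBMC co-culture exposed to test chemical for 24 h; secreted IL-6 quantified by Luminex xMAP bead assay. Activity fitted in the positive direction against DMSO as negative control and baseline.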

[4] = read-out: Interleukin 17A (IL17A), IL17A (gene 3605); experiment: BSK_BT_xIL17A: BioMAP Diversity Plus: BT Assay for Interleukin 17A (IL17A) Biomarker Activity (AID 2284229); settings: primary human B cells with PBMC
Outline: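 B cells co-cultured with PBMC were exposed to test chemicals, and secreted IL-17A was quantified 24 h after dosing by Luminex xMAP bead immunoassay. Activity was fitted in the gain direction against DMSO as baseline.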

[5] = read-out: Vascular cell adhesion molecule 1 (VCAM1), VCAM1 (gene 7412); experiment: BSK_MyoF_VCAM1: BioMAP Diversity Plus: MyoF Assay for Vascular cell adhesion molecule 1 (VCAM1) Biomarker Activity (AID 2284231); settings: primary human lung fibroblasts
Outline: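 Primary human lung fibroblasts were dosed with test chemical for 24 h, then cell-surface VCAM-1 was measured by ELISA. Activity was fitted in the positive direction against DMSO as negative control and baseline.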

[6] = CCTE_Mundy_HCI_Cortical_Synap_Neur_Matur_SynapseCount: CCTE's Synaptogenesis and Neurite Maturation Assay in rat cortical cells for Synapse Count, Mundy Lab (AID 2284218)
Outline: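 Read-out: synapse number per neuron, automated high-content imaging of fixed cells immunostained for MAP2 and synaptophysin plus Hoechst nuclei. Rat primary cortical cultures, AraC at DIV 5, chemical dosing DIV 7–12. Positive-direction fit relative to DMSO.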

[7] = CCTE_Mundy_HCI_Cortical_Synap_Neur_Matur_NeuriteCount: CCTE's Synaptogenesis and Neurite Maturation Assay in rat cortical cells for Neurite Count, Mundy Lab (AID 2284222);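 further: exposure from day 7 to day 12 in vitro with readout at day 12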
Outline: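 Chemical exposure runs DIV 7–12 in rat cortical cultures, glia suppressed by AraC at DIV 5; measurement is at DIV 12. Imaging-derived neurite counts are fitted against DMSO baseline.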

[8] = CCTE_Mundy_HCI_Cortical_Synap_Neur_Matur_CellBodySpotCount: CCTE's Synaptogenesis and Neurite Maturation Assay in rat cortical cells for Cell Body Spot Count, Mundy Lab (AID 2284223)
Outline: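 Rat primary cortical cultures received AraC at DIV 5 to arrest glia, were dosed with chemical at DIV 7 with media change, and were fixed at DIV 12 (288.33 h). Synaptophysin puncta on MAP2-positive cell bodies per neuron were counted by high-content imaging versus DMSO.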

[9] = CCTE_Mundy_HCI_hNP1_Pro_ResponderAvgInten: CCTE's Proliferation Assay in human neuroprogenitor cells, Mundy Lab (AID 2284224; active means hit-call score of the fitted dose curve at least 0.9, where 1 is the maximum;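 further: human neural progenitor cells hNP1 derived from WA09 embryonic stem cells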)
Outline: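 Proliferation was scored as BrdU labelling intensity in human neural progenitors derived from WA09 embryonic cells, measured 26.25 hours after chemical dosing. Activity was fitted relative to DMSO.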

[10] = TAMU_PeakParms_SingleDonor1434_Chronotropy: Texas A&M University (TAMU) 1.5-hr Human Induced Pluripotent Stem Cell (iPSC)-derived Cardiomyocytes Calcium (Ca+2) Flux Assay for Cardiotoxicity: Chronotropy (changes in peak frequency) (AID 2284217); settings: actives raise or lower the signal
Outline: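 Beat frequency of single-donor iPSC cardiomyocytes was recorded through a calcium-sensitive dye 1.5 hours after exposure to four concentrations up to 100 uM. An EC05 point of departure was derived.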

Nc1cc([N+](=O)[O-])ccc1Cl
outcome [1]: inactive
outcome [2]: inactive
outcome [3]: inactive
outcome [4]: inactive
outcome [5]: inactive

CCCCCCCCCCCCCCCCCC(=O)OCC(CC)CCCC (stereo not drawn)
outcome [1]: inactive
outcome [2]: inactive
outcome [3]: inactive
outcome [4]: inactive
outcome [5]: inactive

O=C=NC1CCC(CC2CCC(N=C=O)CC2)CC1 (stereo not drawn)
outcome [1]: inactive
AC50 [2]: 31 µM (active)
outcome [3]: inactive
outcome [4]: inactive
outcome [5]: inactive

CC(=O)O[C@]1(C(C)=O)CC[C@H]2[C@@H]3C[C@H](C)C4=CC(=O)CC[C@]4(C)[C@H]3CC[C@@]21C
outcome [1]: inactive
AC50 [2]: 14.4 µM (active)
outcome [3]: inactive
outcome [4]: inactive
outcome [5]: inactive

C=C(C)C(=O)O[C@H]1C[C@@H]2CC[C@@]1(C)C2(C)C
outcome [1]: inactive
outcome [2]: inactive
outcome [3]: inactive
outcome [4]: inactive
AC50 [5]: 33.6 µM (active)

CC1CCC(C(C)CS)CC1S (stereo not drawn)
outcome [1]: inactive
outcome [2]: inactive
outcome [3]: inactive
outcome [4]: inactive
AC50 [5]: 8.17 µM (active)

O=[N+]([O-])c1cc(C(F)(F)F)ccc1Cl
outcome [1]: inactive
outcome [2]: inactive
outcome [3]: inactive
outcome [4]: inactive
outcome [5]: inactive

CC(C)Oc1ccccc1O
outcome [1]: inactive
outcome [2]: inactive
outcome [3]: inactive
outcome [4]: inactive
outcome [5]: inactive

O=C(O)C[C@H](O)C[C@H](O)/C=C/c1c(C2CC2)nc2ccccc2c1-c1ccc(F)cc1
outcome [1]: inactive
AC50 [2]: 0.122 µM (active)
outcome [3]: inactive
AC50 [4]: 2.42 µM (active)
outcome [5]: inactive

CC(C)c1ccc(C(C)C)cc1
outcome [1]: inactive
outcome [2]: inactive
outcome [3]: inactive
outcome [4]: inactive
outcome [5]: inactive

Cc1ccc(Nc2ccc(O)c3c2C(=O)c2ccccc2C3=O)cc1
outcome [1]: inactive
outcome [2]: inactive
outcome [3]: inactive
outcome [4]: inactive
outcome [5]: inactive

CCn1c2ccccc2c2cc(N)ccc21
outcome [1]: inactive
AC50 [2]: 15.4 µM (active)
AC50 [3]: 11.6 µM (active)
outcome [4]: inactive
outcome [5]: inactive

CN(CCOc1ccc(CC2SC(=O)NC2=O)cc1)c1ccccn1 (stereo not drawn)
outcome [1]: inactive
outcome [2]: inactive
outcome [3]: inactive
outcome [4]: inactive
AC50 [5]: 3.97 µM (active)

C=C[Si](OCC)(OCC)OCC
outcome [1]: inactive
outcome [2]: inactive
outcome [3]: inactive
outcome [4]: inactive
outcome [5]: inactive

Cc1ccc2n[nH]nc2c1
outcome [1]: inactive
outcome [2]: inactive
outcome [3]: inactive
outcome [4]: inactive
outcome [5]: inactive

O=C(O)c1cn(-c2ccc(F)cc2)c2cc(N3CCNCC3)c(F)cc2c1=O
outcome [1]: inactive
outcome [2]: inactive
outcome [3]: inactive
outcome [4]: inactive
outcome [5]: inactive

BrC1CCC(Br)C(Br)CCC(Br)C(Br)CCC1Br (stereo not drawn)
AC50 [1]: 32.4 µM (active)
AC50 [2]: 9.16 µM (active)
outcome [3]: inactive
AC50 [4]: 17.4 µM (active)
outcome [5]: inactive

COC(=O)c1ccc(C)cc1
outcome [1]: inactive
outcome [2]: inactive
outcome [3]: inactive
outcome [4]: inactive
outcome [5]: inactive

CCCCCCCCCC=O
outcome [1]: inactive
AC50 [2]: 20 µM (active)
outcome [3]: inactive
outcome [4]: inactive
outcome [5]: inactive

CCCCC(CC)COC(=O)/C=C\C(=O)OCC(CC)CCCC (stereo not drawn)
AC50 [1]: 36.1 µM (active)
AC50 [2]: 7.47 µM (active)
AC50 [3]: 11.2 µM (active)
outcome [4]: inactive
outcome [5]: inactive

CN(C)C(=N)N=C(N)N
outcome [6]: inactive
outcome [7]: inactive
outcome [8]: inactive

c1ccc2sc(SN(C3CCCCC3)C3CCCCC3)nc2c1
outcome [1]: inactive
outcome [2]: inactive
outcome [3]: inactive
outcome [4]: inactive
outcome [5]: inactive

C#C[C@]1(O)CC[C@H]2[C@@H]3CCC4=Cc5oncc5C[C@]4(C)[C@H]3CC[C@@]21C
outcome [1]: inactive
AC50 [2]: 14.3 µM (active)
outcome [3]: inactive
AC50 [4]: 24.4 µM (active)
AC50 [5]: 20 µM (active)

N#Cc1ccc(CC(=NNC(=O)Nc2ccc(OC(F)(F)F)cc2)c2cccc(C(F)(F)F)c2)cc1
outcome [6]: inactive
outcome [7]: inactive
outcome [8]: inactive
outcome [9]: inactive
outcome [1]: inactive
AC50 [2]: 9.95 µM (active)
outcome [3]: inactive
outcome [4]: inactive
outcome [5]: inactive

Cc1ccc(O)c(C(C)(C)C)c1
outcome [1]: inactive
outcome [2]: inactive
outcome [3]: inactive
outcome [4]: inactive
AC50 [5]: 34.4 µM (active)

CC(=O)Nc1ccccc1O
outcome [1]: inactive
outcome [2]: inactive
outcome [3]: inactive
outcome [4]: inactive
outcome [5]: inactive

CNC[C@H](O)c1cccc(O)c1
outcome [1]: inactive
outcome [2]: inactive
outcome [3]: inactive
outcome [4]: inactive
outcome [5]: inactive

CCCCC/C=C/C=C/C=O
AC50 [1]: 20 µM (active)
AC50 [2]: 29 µM (active)
AC50 [3]: 27.4 µM (active)
AC50 [4]: 20 µM (active)
AC50 [5]: 34.9 µM (active)

O=P(c1ccccc1)(c1ccccc1)c1ccccc1
outcome [1]: inactive
outcome [2]: inactive
outcome [3]: inactive
outcome [4]: inactive
outcome [5]: inactive

c1ccc2c(c1)c1cccc3ccc4cccc2c4c31
AC50 [10]: 9.92 µM (active)
outcome [1]: inactive
AC50 [2]: 20 µM (active)
AC50 [3]: 2.63 µM (active)
outcome [4]: inactive
outcome [5]: inactive

CC(=O)/C=C/C1=C(C)CCCC1(C)C
outcome [1]: inactive
outcome [2]: inactive
outcome [3]: inactive
outcome [4]: inactive
outcome [5]: inactive

CCCCC(CC)COCCC#N (stereo not drawn)
outcome [1]: inactive
outcome [2]: inactive
outcome [3]: inactive
outcome [4]: inactive
outcome [5]: inactive

CC1COc2ccccc2N1C(=O)C(Cl)Cl (stereo not drawn)
AC50 [1]: 12.4 µM (active)
AC50 [2]: 20 µM (active)
outcome [3]: inactive
outcome [4]: inactive
AC50 [5]: 20 µM (active)

O=C(O)c1cn(C2CC2)c2cc(N3CCNCC3)c(F)cc2c1=O
outcome [1]: inactive
outcome [2]: inactive
outcome [3]: inactive
outcome [4]: inactive
outcome [5]: inactive

O=C1CCCCCCCCCCCCCCO1
AC50 [1]: 36.8 µM (active)
AC50 [2]: 23.4 µM (active)
AC50 [3]: 30.4 µM (active)
AC50 [4]: 25.2 µM (active)
AC50 [5]: 20 µM (active)

O=C1OC2(c3cc(Br)c(O)c(Br)c3Oc3c2cc(Br)c(O)c3Br)c2c(Cl)c(Cl)c(Cl)c(Cl)c21
outcome [1]: inactive
outcome [2]: inactive
AC50 [3]: 8.52 µM (active)
AC50 [4]: 9.94 µM (active)
AC50 [5]: 5.03 µM (active)

CCc1c(C)cc(N)c(CC)c1N
outcome [1]: inactive
outcome [2]: inactive
outcome [3]: inactive
outcome [4]: inactive
outcome [5]: inactive

CCCCCCCCC=O
outcome [1]: inactive
outcome [2]: inactive
outcome [3]: inactive
outcome [4]: inactive
outcome [5]: inactive

CC(C)(COC(=O)c1ccccc1)COC(=O)c1ccccc1
outcome [1]: inactive
AC50 [2]: 29.9 µM (active)
outcome [3]: inactive
outcome [4]: inactive
outcome [5]: inactive
